This is a sample that favours compounds with a hit; in the whole collection about 19% have one here.
HepG2 tox-1 = counter-screen for TGF-b inhibitors: cytotoxicity in HepG2 cells; HepG2 CAGA-GFP viability, ATP luminescence, 18 h; Potency, µM (highest dose often 46.1 µM), without a hit: at the highest dose activity change, negative = cytotoxicity, most hits filed as cytotoxic; 410,000 tested, 0.76% active; also: potency is read from the fitted curve at half-maximal effect
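CellTiter-Glo luminescence gave cytotoxicity after 18 hours at 37 degrees C. The cells were HepG2 CAGA-GFP in 1% FBS DMEM, stimulated with 500 pg/mL TGF-beta after compound addition. %Activity was normalised to no-cell wells (complete cell-killing) and DMSO (no toxicity), and curves were fitted and classified.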
TDP1 cell noCPT = qHTS for Inhibitors of human tyrosyl-DNA phosphodiesterase 1 (TDP1): qHTS in cells in absence of CPT; 420,000 tested, 15% active; DT40 Tdp1-/- hTDP1 cells, no CPT, ATP luminescence, 48 h; AID 686978, 2013; Potency, µM (series often up to 46.2 µM), for inactives: at the top dose activity change, negative = growth inhibition, most hits filed as inhibitors; also: potency is read from the fitted curve at half-maximal effect; % is scaled to controls: 0 for no effect and ±100 for the full control effect; nearly all actives have a fitted effect of over 55% in size
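Chicken DT40 Tdp1-/- cells stably complemented with human TDP1 were seeded at 400 cells/well with DMSO in place of 20 nM camptothecin. After compound pinning, cells grew at least 48 hr at 37 °C; viability read by CellTiter-Glo luminescence.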
TGFb SMAD3 inh = inhibitors of TGF-b signaling; HepG2 CAGA-GFP TGF-b/SMAD3 reporter, GFP fluorescence, 18 h; TGF-beta stimulated, 500 pg/mL final; Potency, µM (titrated, usually from 46.1 µM), for inactives: at the top dose activity, negative = inhibition, actives largely listed as inhibitors; 410,000 tested, 1.2% active; also: potency is read from the fitted curve at half-maximal effect; % is scaled to controls: 0 for no effect and ±100 for the full control effect; nearly all actives have a fitted effect of over 65% in size
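First, reporter cells (HEPG2 CAGA-GFP) rested 2 h at 37 degrees C. Next, compounds were pinned in and TGF-beta added to 500 pg/mL final. After 18 h, GFP was imaged per cell and summed per well.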
DT40 TDP1 CPT = DT40-hTDP1 cell growth loss with CPT | chicken DT40 Tdp1-/-;hTDP1 cells + 20 nM CPT, ATP luminescence, 48 h | Potency, µM (top dose mostly 46.2 µM), for inactives: at the highest dose activity change, negative = growth inhibition, most hits filed as inhibitors | 420,000 tested, 12% active; also: potency is read from the fitted curve at half-maximal effect; % is scaled to controls: 0 for no effect and ±100 for the full control effect; nearly all actives have a fitted effect of over 55% in size
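Cell growth measured by CellTiter-Glo luminescence after a minimum 48 h, 37 C compound exposure with 20 nM CPT in Tdp1-knockout DT40 cells stably expressing hTDP1, seeded 400/well; qHTS titration format.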
IL1B secr inh = blocks inflammasome-driven IL-1 beta release; THP-1 LPS/ATP IL-1B secretion, AlphaLISA, 16 h; hits give low values; 360,000 tested, 4.7% active; activity change, % at 57.5 µM; in the data active = activity change below about -50%; inconclusive = mostly about -30% to -49%; also: % is scaled to controls: 0 for no effect and ±100 for the full control effect
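Secreted IL-1B measured by AlphaLISA bead assay after 16 h compound exposure of THP-1 cells; compounds (final up to 57.5 uM) added 1 h before LPS (250 ng/mL) and ATP (1.25 mM) stimulation; lower signal means less secretion.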
TDP1 inh = inhibitors of human tyrosyl-DNA phosphodiesterase TDP1; 350,000 tested, 0.28% active; Potency, µM (highest dose often 130 µM), for the others: at the top dose activity change, negative = inhibition, most hits filed as inhibitors; Q9NUW8; recombinant TDP1, AlphaScreen DNA substrate cleavage; AID 485290; also: potency is read from the fitted curve at half-maximal effect; % is scaled to controls: 0 for no effect and ±100 for the full control effect; nearly all actives have a fitted effect of over 40% in size
Target sequence (Q9NUW8 whole entry, looked up): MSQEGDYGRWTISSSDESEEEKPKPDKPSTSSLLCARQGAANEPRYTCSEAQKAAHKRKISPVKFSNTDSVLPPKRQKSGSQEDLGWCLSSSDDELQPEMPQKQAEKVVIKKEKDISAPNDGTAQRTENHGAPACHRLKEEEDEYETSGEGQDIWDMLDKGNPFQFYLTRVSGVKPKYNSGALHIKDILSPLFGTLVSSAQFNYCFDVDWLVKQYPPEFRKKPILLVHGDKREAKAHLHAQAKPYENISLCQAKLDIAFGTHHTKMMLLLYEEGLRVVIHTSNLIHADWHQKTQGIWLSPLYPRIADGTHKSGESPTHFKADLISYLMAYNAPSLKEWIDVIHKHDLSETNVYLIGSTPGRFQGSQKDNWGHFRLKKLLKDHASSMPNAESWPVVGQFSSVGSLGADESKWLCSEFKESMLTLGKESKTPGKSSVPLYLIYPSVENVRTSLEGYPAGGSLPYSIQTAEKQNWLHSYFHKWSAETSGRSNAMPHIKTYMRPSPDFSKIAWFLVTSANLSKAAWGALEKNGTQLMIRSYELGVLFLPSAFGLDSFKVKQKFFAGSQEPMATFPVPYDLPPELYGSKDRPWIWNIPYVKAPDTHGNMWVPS
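E. coli-derived human Tdp1, 1 nM final. Cpd preinc 15 min RT; substrate 15 nM final, 5 min RT; AS bead mix 10 ug/ml final, 10 min RT. Signal loss = tyrosine-FITC cleavage. No-enzyme wells = max signal.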
TGFb CAGA inh = TGF-b pathway inhibition, cherry-pick retest | shares compounds with TGFb SMAD3 inh | HepG2 CAGA-GFP TGF-b reporter, GFP fluorescence, 18 h; cells stimulated with TGF-beta, 500 pg/mL | Potency, µM (series often up to 46.1 µM), without a hit: top-dose activity, negative = inhibition, hits mostly inhibitors | 1,600 tested, 63% active | AID 720534; also: potency is read from the fitted curve at half-maximal effect; % is scaled to controls: 0 for no effect and ±100 for the full control effect; nearly all actives have a fitted effect of over 65% in size
HepG2 tox-2 = toxic to HepG2 cells in TGF-b counterscreen | Potency, µM (top dose mostly 46.1 µM), without a hit: top-dose activity, negative = cytotoxicity, usual class: inhibitors | AID 720535 | shares compounds with TGFb SMAD3 inh | HepG2 CAGA-GFP viability, ATP luminescence, 18 h; cells stimulated with TGF-beta, 500 pg/mL | 1,600 tested, 27% active; also: potency is read from the fitted curve at half-maximal effect; % is scaled to controls: 0 for no effect and ±100 for the full control effect; nearly all actives have a fitted effect of over 70% in size
CCL64 TGFb inh = blocks TGF-b signaling in CCL64 reporter cells | CCL64 CAGA-GFP reporter, TGF-b stimulated, GFP fluorescence, 18 h | 1,600 tested, 41% active | Potency, µM (series often up to 46.1 µM), for the others: at the highest dose activity, negative = inhibition, hits mostly inhibitors | shares compounds with TGFb SMAD3 inh; also: potency is read from the fitted curve at half-maximal effect; nearly all actives have a fitted effect of over 65% in size
TGFb COP inh = TGF-b inhibition validated with COP promoter. shares compounds with TGFb SMAD3 inh. HepG2 COP-GFP TGF-b reporter, GFP fluorescence, 18 h; cells stimulated by added recombinant TGF-beta. Potency, µM (top dose mostly 46.1 µM), for the others: at the top dose activity, negative = inhibition, actives largely listed as inhibitors. 1,600 tested, 3% active. AID 720537; also: potency is read from the fitted curve at half-maximal effect; nearly all actives have a fitted effect of over 70% in size
Numbers without * were called inactive; ? = inconclusive; . = no result given; [ ] = another dose, or the depositor's remark. Unless noted, calls follow the shape of the dose curve; as a rule, active = well fitted curve in the direction sought with a large enough effect; inconclusive = small, poorly fitted or top-dose-only effect, or another doubt; inactive = no such curve, though single readings can be large; an effect the other way counts as inactive or inconclusive.

SMILES | HepG2 tox-1 | TDP1 cell noCPT | TGFb SMAD3 inh | DT40 TDP1 CPT | IL1B secr inh | TDP1 inh | TGFb CAGA inh | HepG2 tox-2 | CCL64 TGFb inh | TGFb COP inh
Cc1cc(N2CCN(c3ccccc3)CC2)n2cc(-c3ccccc3)nc2n1 | -36% | 10µM* | ? | ? | -68* | 10% | ? | -8% | -27% | 25%
O=C(Nc1cccc(C(F)(F)F)c1)Nc1ccc(N2CCCC2)c(S(=O)(=O)Nc2ccccc2Cl)c1 | -56% | 2.9µM* | 2.8µM* | 3.3µM* | -71* | 8% | 4.1µM* | 9.2µM* | 5.2µM* | 100%
CC(Nc1nc(-c2ccc(Cl)cc2)cs1)c1nc2cc(Cl)c(N3CCCCC3)cc2n1CCOCCO (centres undefined) | -30% | 15µM* | 20µM* | 16µM* | -29 | . | ? | ? | 18µM* | 71%
c1ccc(-c2noc(-c3cccnc3NCc3ccco3)n2)cc1 | -9% | -12% | 5% | ? | . | 6% | . | . | . | .
O=C(OCCN1CCOCC1)c1ccc(O)cc1 | -2% | -18% | 4% | 2% | -10 | . | . | . | . | .
CCn1c(/C=C/c2cc(Br)ccc2O)nc2ccccc2c1=O | -43% | ? | 10µM* | ? | -58* | 2% | ? | ? | -3% | 24%
O=C(Nc1cccc(F)c1)c1ccc2c(c1)OCO2 | -22% | ? | 0% | ? | -2 | 1% | . | . | . | .
CCCCn1c(=O)c2oc3ccccc3c2n(Cc2ccc(OC)cc2)c1=O | -23% | ? | -19% | ? | . | 3% | . | . | . | .
CSc1ccccc1NC(=O)C(C)N(C)CC(=O)N1CCN(Cc2ccccc2)CC1 (centres undefined) | 1% | 21µM* | ? | ? | 2 | . | ? | 0% | 5% | 4%
CCC1(c2ccccc2)NC(=O)N(CC(=O)Nc2ccc(S(=O)(=O)Nc3ncccn3)cc2)C1=O (centres undefined) | -3% | 5% | 2% | 6% | 0 | . | . | . | . | .
CCN(CC)C(=O)CSc1nnc2nnc3cc(Cl)ccc3n12 | -86% | ? | 4µM* | -19% | 18 | 1% | 23µM* | 23µM* | ? | ?
CCn1c(=O)c(C(=O)CN2CCN(S(=O)(=O)c3cc(C)ccc3C)CC2)c(N)n(Cc2ccccc2)c1=O | -14% | 16µM* | 11µM* | 10µM* | 0 | 0% | 12µM* | ? | 12µM* | 66%
COc1cc(OC)cc(C(=O)N[C@H](C(=O)OCc2cc(=O)oc3cc(C)ccc23)C(C)C)c1 | -1% | ? | ? | ? | 1 | 3% | ? | -5% | -12% | 12%
CC(=O)c1ccc2noc(-c3ccccc3)c2c1 | -41% | -12% | 3% | -9% | ? | -3% | . | . | . | .
Cc1cc(S(=O)(=O)N2CCN(CC(=O)NCCc3cccs3)CC2)ccc1Br | -8% | ? | 11µM* | ? | 15 | 0% | ? | -10% | -10% | 25%
CC(C)C[C@H]1CNC(=S)N1C[C@H]1CCCN1C[C@H](Cc1ccccc1)N1C[C@H](Cc2ccc(O)cc2)N(CCc2ccccc2)C1=S | -9% | 13µM* | 7.1µM* | 23µM* | -28 | . | 12µM* | -24% | ? | 12%
CCOC(=O)c1ccc(S(=O)(=O)N2CCN(c3nc(-c4cccs4)nc4ccccc34)CC2)cc1 | -3% | -22% | -11% | -20% | . | -1% | . | . | . | .
CCOc1ccc(NC(=O)CC2C(=O)N(c3ccc(OC)cc3)C(=O)N2C2CCCCC2)cc1 (centres undefined) | -33% | -24% | -33% | -14% | . | 6% | . | . | . | .
CC(C)(C)C(=O)NCCCc1nc2ccccc2n1CCCOc1ccc(Cl)cc1 | -17% | 8.2µM* | 13µM* | 6.5µM* | -74* | 0% | 12µM* | -14% | ? | 11%
CCOC(=O)c1cc(-c2ccc(F)cc2)n(CCC(=O)Nc2nc3cc(C)c(C)cc3s2)c1C | -2% | ? | ? | ? | . | -3% | . | . | . | .
Cc1noc2nc(C(=O)O)nc(N3CCCCC3)c12 | -2% | ? | 6% | ? | . | 3% | . | . | . | .
O=C(NCCCCCCNC(=O)c1ccccc1O)c1ccccc1O | -35% | 21µM* | 8.9µM* | ? | -25 | . | ? | ? | ? | 11%
Cc1[nH]c2ccc(C(=O)N3CCN(c4ccc(F)cc4)CC3)cc2c1C | 1% | -17% | 2% | ? | 0 | 13% | . | . | . | .
CC(=NNc1nc2ccccc2o1)c1cc2ccccc2cn1 | -52% | 0.13µM* | 0.32µM* | 0.13µM* | -102* | . | ? | 18µM* | ? | 22%
O=C(Nc1nccs1)[C@@H]1CC=C[C@@H]2CCN(C3CC3)C(=O)[C@@H]21 | -2% | -8% | 2% | -6% | . | . | . | . | . | .
O=[N+]([O-])c1ccc(C=NNC(=S)NN=Cc2ccc([N+](=O)[O-])cc2)cc1 | 0% | -14% | -4% | ? | 28 | . | . | . | . | .
CCCCSc1ncnc2c1c(-c1ccccc1)cn2-c1cccc(F)c1 | -25% | -8% | 1% | -10% | . | 0% | . | . | . | .

Compound activity as filed in PubChem.
